RGS12 GoLoco inh = RGS12 GoLoco-Gai1 interaction inhibition. Gai1:RGS12 GoLoco peptide FP, rhodamine, 10 min. Potency, µM (series often up to 61.6 µM), for the others: at the top dose activity, negative = inhibition, actives largely listed as inhibitors. 230,000 tested, 0.44% active. AID 880; active = well fitted inhibition curve with a large enough effect, not every such curve was filed as active; inactive = no such curve, though single readings can be large or run the other way; also: potency is read from the fitted curve at half-maximal effect; nearly all actives have a fitted effect of over 30% in size
Target sequence (P63096 whole entry, looked up): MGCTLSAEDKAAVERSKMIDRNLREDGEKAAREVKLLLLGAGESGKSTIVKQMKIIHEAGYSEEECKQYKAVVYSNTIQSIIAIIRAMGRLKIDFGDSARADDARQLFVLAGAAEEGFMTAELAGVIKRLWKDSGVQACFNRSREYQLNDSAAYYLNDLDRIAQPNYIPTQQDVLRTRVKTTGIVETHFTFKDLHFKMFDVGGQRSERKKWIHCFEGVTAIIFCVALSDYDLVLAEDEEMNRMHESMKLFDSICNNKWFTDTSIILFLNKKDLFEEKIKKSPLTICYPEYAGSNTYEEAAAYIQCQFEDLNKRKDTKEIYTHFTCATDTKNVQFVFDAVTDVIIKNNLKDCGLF
ALDH1A1 inh = blocks purified human ALDH1A1 activity; AID 1030; 220,000 tested, 7.3% active; Purified ALDH1A1, NADH fluorescence, propionaldehyde substrate; P00352; Potency, µM (doses to about 75.3 µM), inactives show top-dose activity, negative = inhibition, hits mostly inhibitors;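 also: potency is read from the fitted curve at half-maximal effect; plate controls were no enzyme wells and a reference inhibitor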
NPSR antag = neuropeptide S receptor (human) antagonism, cAMP | 220,000 tested, 1% active | Q6W5P4 | Potency, µM (highest dose often 38.3 µM), inactives show at the highest dose activity change, negative = inhibition, actives largely listed as inhibitors | CHO-NPSR cells, cAMP TR-FRET, antagonist mode; active = well fitted curve in the direction sought with a large enough effect; inconclusive = small, poorly fitted or top-dose-only effect, or another doubt; inactive = no such curve, though single readings can be large; an effect the other way counts as inactive or inconclusive; also: potency is read from the fitted curve at half-maximal effect; nearly all actives have a fitted effect of over 50% in size
Coupling enz = coupling enzyme interference in Giardia aldolase counter-screen. coupling enzyme system counterscreen, AmpLite Red fluorescence. activity change, negative = inhibition, % at 58.2 µM, hits read low. 290,000 tested, 0.67% active; in the data active = activity change below about -30%
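Counterscreen of the coupled detection system alone, without aldolase: glyceraldehyde-3-phosphate coupling enzymes plus AmpLite Red readout. Compounds at 57.5 uM final, 10 min RT preincubation, 20 min RT reaction, fluorescence 525/598 nm.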
JMJD2E inh = inhibitors of human JMJD2E histone demethylase. B2RXH2. JMJD2E catalytic domain, FDH-coupled NADH fluorescence (FDH is formaldehyde dehydrogenase). Potency, µM (doses to about 57.1 µM), without a hit: at the highest dose activity change, negative = inhibition, hits mostly inhibitors. 230,000 tested, 1.6% active;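 also: potency is read from the fitted curve at half-maximal effect; 0% = wells with enzyme and -100% = buffer wells without enzyme; nearly all actives have a fitted effect of over 50% in size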
Target sequence (B2RXH2 1-337 limits assumed): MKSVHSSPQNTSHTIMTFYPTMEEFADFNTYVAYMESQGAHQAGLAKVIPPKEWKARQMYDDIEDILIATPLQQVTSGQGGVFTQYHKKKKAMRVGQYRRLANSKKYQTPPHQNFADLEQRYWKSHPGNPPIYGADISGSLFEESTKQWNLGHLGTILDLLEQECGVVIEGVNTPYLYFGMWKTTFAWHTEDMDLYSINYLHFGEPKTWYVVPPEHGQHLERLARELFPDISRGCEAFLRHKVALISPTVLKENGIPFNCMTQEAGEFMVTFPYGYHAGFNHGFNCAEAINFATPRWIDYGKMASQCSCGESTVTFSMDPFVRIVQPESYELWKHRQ
Sfp inh = Sfp phosphopantetheinyl transferase inhibition; Q9F4F7; Biochemical Sfp PPTase activity, qHTS; Potency, µM, for inactives: largest response in the series, negative = inhibition, hits mostly inhibitors; 310,000 tested, 3.5% active; AID 1490; active = well fitted curve in the direction sought with a large enough effect; inconclusive = small, poorly fitted or top-dose-only effect, or another doubt; inactive = no such curve, though single readings can be large; an effect the other way counts as inactive or inconclusive;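 also: the enzyme is Sfp with the accession as filed and its product quenches rhodamine fluorescence; potency is read from the fitted curve at half-maximal effect; 0% = enzyme reaction without inhibitor and -100% = no enzyme wells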
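After 15 min at room temperature with compound, 15 nM Sfp received 5 uM rhodamine-CoA plus 12.5 uM BHQ-2-ybbR (50 mM Hepes pH 7.6, 10 mM MgCl2). Rate came from the fluorescence difference over 30 min, ex 525/em 598 nm.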
An asterisk follows results filed as active; ? = inconclusive; / = not tested or not shown; [ ] = dose if it differs, or a comment. Rows were chosen to be rich in hits. Some 8.5% of all compounds tested hit in one or more screens of this group. Unless noted, calls follow the shape of the dose curve; as a rule, active = well fitted inhibition curve with a large enough effect (not every such curve was filed as active); inconclusive = small, poorly fitted or top-dose-only effect, or another doubt; inactive = no such curve, though single readings can be large or run the other way. Unless noted, % is scaled to controls: 0 for no effect and ±100 for the full control effect.

SMILES	RGS12 GoLoco inh	ALDH1A1 inh	NPSR antag	Coupling enz	JMJD2E inh	Sfp inh
COc1ccc(CN2CCN(C(=O)c3cc(OC)c(OC)c(OC)c3)CC2)cc1OC	-15%	-12%	-4%[46.1 µM]	-3	?	-30%
O=C(CN1CCN(S(=O)(=O)c2ccc(Br)cc2)CC1)Nc1ccc2c(c1)OCCO2	-6%	25µM*	-21%[46.1 µM]	0	8%	11%
COc1ccc(CNC(=O)CN(Cc2ccccc2F)C(=O)c2csnn2)cc1	/	/	/	-1	/	-3%
O=C(CSCc1ccccc1)N=Nc1c(O)[nH]c2ccccc12	-2%	?	-12%	-2	8%	-4%
Cc1nn(CC(C)C)c(Cl)c1C(=O)N(C)CC(=O)Nc1c(Cl)cccc1Cl	/	/	/	/	/	9%
CCOC(=O)/C=C/C(=O)OCC(=O)N1CCN(C(=O)c2ccco2)CC1	/	/	/	/	/	-11%
Cc1cc(C(=O)NCCN2C(=O)S/C(=C\c3cccs3)C2=O)ccc1[N+](=O)[O-]	-2%	-9%	-2%	1	-2%	35µM*
CN(C)c1ccc(-c2nc(NCCc3cnc[nH]3)c3ccccc3n2)cc1	10%	?	/	-2	/	0%
COc1ccc(CNC(=O)c2ccc(Br)o2)cc1	-15%[88.7 µM]	25µM*	6%	-3	4%	-16%
CCOc1ccc(C(=O)COC(=O)c2cccc(-n3cnnn3)c2)cc1	/	/	/	/	/	5%
N#Cc1ccc(C(=O)OCC(=O)Nc2ccc(N3CCOCC3)cc2)cc1	8%	?	4%	1	5%	-2%
CCOC(=O)c1c(-c2ccc(C)o2)csc1NC(=S)NC(=O)N(C)C	-2%	?	-21%[46.1 µM]	1	-7%	56µM*
c1csc(CNc2ccnc(-c3ccoc3)n2)c1	3%	11µM*	/	-3	/	79µM*
S=C(Nc1ccc(Cl)cc1Cl)NC1CCN(Cc2ccccc2)CC1	12%	8.9µM*	-8%	-1	-4%	4%
O=C(O)c1ccc(-c2nc(-c3ccc(Cl)c(Cl)c3)cs2)cc1	8%	1%	-48%	1	?	-16%
COc1ccc(S(=O)(=O)N2CCCCC2)cc1NC(=O)c1ccc([N+](=O)[O-])o1	4%	3.2µM*	-32%	0	6%	15%
COc1ccc(-c2ccoc2)cc1C1C2C=CCC(C)C2C(=O)N1Cc1ccccc1 (stereo unspecified)	/	/	/	-1	/	-15%
COc1cc(NC(=O)c2cccc3c2C(=O)N(C2CCCCC2)C3)cc(OC)c1OC	/	/	/	/	/	-29%
Cc1oc(-c2ccc3c(c2)OCCO3)cc1C(=O)NCC(=O)O	17%	?	46%	0	?	-20%
Cc1ccc(CNC(=O)CCS(=O)(=O)c2ccc(Br)cc2)cc1	-22%	-9%	5%	5	11µM*	22%
CCN(CC)S(=O)(=O)c1cc(NC(=O)Cn2cnc3ccccc3c2=O)ccc1C	5%	?	-6%[46.1 µM]	6	4%	8%
CS(=O)(=O)N(CC(=O)Nc1ccccc1C(=O)N1CCCC1)c1cccc([N+](=O)[O-])c1	6%	16µM*	7%	5	9%	17%
COc1cccc(C(C(=O)NC2CCCC2)N(C(=O)c2ccco2)c2ccccc2)c1OC (stereo unspecified)	/	/	/	-2	/	18%
c1coc(-c2nn3c(-c4ccco4)nnc3s2)c1	-9%	20µM*	-9%[46.1 µM]	14	-19%	-12%
O=C1NN(c2ccccc2)C(=O)/C1=C\c1cccc(OC(=O)c2cccs2)c1	-22%	7.9µM*	?	5	-5%	50µM*
SMILES	RGS12 GoLoco inh	ALDH1A1 inh	NPSR antag	Coupling enz	JMJD2E inh	Sfp inh
O=C(N/N=C/c1coc2ccccc2c1=O)c1cccc([N+](=O)[O-])c1	-2%	28µM*	6%	0	0%	5%
Cn1c(NNC(=O)/C=C/c2ccc3c(c2)OCO3)cc(=O)n(C)c1=O	1%	/	6%	-37*	?	-7%
CCN(CC)C(=N)N1c2ccccc2CCC1C (stereo unspecified)	1%	11%	18%	2	-8%	16%
CCc1c(C)nc2c(C)cccc2c1SCCC#N	11%	7.9µM*	29%	-1	-5%	-27%
O=C1C2C3C=CC(C3)C2C(=O)N1c1ccccc1 (stereo unspecified)	6%	-1%	4%[46.1 µM]	-1	4%	-1%
COc1ccc(-n2c(CN3CCN(c4ccccn4)CC3)nc3ccc([N+](=O)[O-])cc3c2=O)c(OC)c1	9%	?	-26%	-3	?	5%
COc1ccc(-n2nc3c(c2NC(=O)C2CC2)CS(=O)C3)cc1 (stereo unspecified)	-2%	-3%	20%[46.1 µM]	0	0%	9%
Cc1cc2nccc(-c3ccc(Cl)cc3Cl)n2n1	/	/	/	-1	/	5%
Cc1ccccc1C(=O)Nc1nc(=S)ss1	-12%	3.2µM*	4%[46.1 µM]	5	0%	22µM*
CC1CCC(NC(=O)CCC(=O)N2CC(C)Oc3ccccc32)CC1 (stereo unspecified)	/	/	/	1	/	0%
CC(=O)N=c1c(C#N)cc2c(=O)n3ccccc3nc2n1CCCOC(C)C	-10%	/	23%	-6	?	89µM*
CC(C)=CCC1=C(OCC(=O)O)C(=O)c2ccccc2C1=O	-10%[14.2 µM]	-3%[13.5 µM]	4%	-45*	14µM*	?
O=C(O)c1cc(-c2cccnc2)nc2ccc(Br)cc12	12%	5%	5µM*	0	2%	13%
CN(C)C(=O)c1ccc(-c2cncnc2NCc2cccnc2)cc1	4%	?	/	-3	/	-5%
CCN(C(=O)CSc1nnc(Cn2nnc3ccccc32)o1)c1nc(-c2ccccc2)cs1	-8%	-2%	-11%[46.1 µM]	2	-4%	17%
Cc1ccc(NC(=O)CSCC(=O)O)cc1	-2%	1%	-1%	1	-1%	23%
CN(C)CC(=O)c1c(N)n(Cc2ccccc2)c(=O)n(C)c1=O	-5%	10%	19%	1	3%	6%
CCC(=O)/C=C1\Sc2ccc(OC)cc2N1CCO	-4%	8%	5%	1	-2%	-7%
CC1(C)CC(=O)C(CC2=C(O)CC(C)(C)CC2=O)C(=O)C1	-4%	11µM*	-6%[46.1 µM]	-2	-13%	?
O=C(CN1CC(c2ccccc2)CC1=O)N/N=C/c1cc(Br)ccc1O (stereo unspecified)	-8%	25µM*	-19%	0	?	-23%
CCOC(=O)c1sc2nc3c(cc2c1N)C(=O)CC(C)(C)C3	-2%	0.5µM*	-13%	-1	4%	-17%
